Screening data as filed in PubChem.
KinaseGlo FLuc: counter-screen: inhibitors of Kinase-Glo firefly luciferase; Potency, µM (series often up to 38.3 µM), most hits filed as inhibitors; Q27757; 200,000 compounds, 0.28% hits; Kinase-Glo luciferase, ATP luminescence, 8 min; also: nearly all actives have a fitted effect of over 60% in size
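Recombinant Kinase-Glo luciferase, 10 uM ATP (linear range), luciferin; imidazole pH 7.2 / KCl / MgCl2 / Tween / BSA buffer; 8 min RT; luminescence.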
ELG1 genotox: induces genotoxicity in HEK293T cells with luciferase-tagged ELG1 | HEK293T ELG1-luciferase reporter, luminescence, 16 h | Potency, µM (top dose mostly 46 µM), most hits filed as activators | 330,000 compounds, 1.3% hits | AID 504466; also: nearly all actives have a fitted effect of over 60% in size
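Step 1: seed 2,000 HEK293T ELG1-luciferase cells per well. Step 2: add compound or DMSO, incubate 16 hr at 37 °C. Step 3: ONE-Glo, 30 min at room temperature, read luminescence.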
Rab9 promoter act: activates the Rab9 promoter | Huh7 Rab9 promoter-luciferase reporter, luminescence, 24 h | Potency, µM (highest dose often 9.22 µM), hits mostly activators | 320,000 compounds, 2.8% hits | AID 485297; also: nearly all actives have a fitted effect of over 60% in size
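Huh7 reporter line, Rab9 promoter upstream of luciferase. Compound exposure 24 h at 37 °C in reduced-serum medium with 10% FBS. Read-out: luminescence.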
FLuc modulator: counter-screen for miR-21 project: firefly luciferase inhibitors or activators; P08659; purified FLuc, Km substrates, luminescence inhibition; Potency, µM (highest dose often 57.5 µM), most hits filed as inhibitors; 360,000 compounds, 6.9% hits; also: nearly all actives have a fitted effect of over 55% in size
Target sequence (P08659 whole entry, looked up): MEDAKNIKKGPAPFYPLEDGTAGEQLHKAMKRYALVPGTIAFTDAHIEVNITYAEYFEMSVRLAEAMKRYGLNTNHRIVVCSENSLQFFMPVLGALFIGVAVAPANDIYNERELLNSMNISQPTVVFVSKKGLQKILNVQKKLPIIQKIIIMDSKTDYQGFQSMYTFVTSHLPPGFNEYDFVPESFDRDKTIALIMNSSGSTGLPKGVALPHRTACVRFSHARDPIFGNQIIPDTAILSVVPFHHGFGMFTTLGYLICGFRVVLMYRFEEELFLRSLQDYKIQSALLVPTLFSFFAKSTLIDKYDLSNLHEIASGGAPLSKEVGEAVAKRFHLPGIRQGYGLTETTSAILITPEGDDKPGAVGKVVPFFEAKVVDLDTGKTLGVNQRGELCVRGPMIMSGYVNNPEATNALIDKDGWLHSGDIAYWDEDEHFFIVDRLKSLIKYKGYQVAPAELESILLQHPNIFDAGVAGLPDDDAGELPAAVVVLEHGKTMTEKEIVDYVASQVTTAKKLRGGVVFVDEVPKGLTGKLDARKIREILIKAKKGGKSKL
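Purified P. pyralis luciferase, 10 nM final, with Km-level 10 uM D-luciferin and 10 uM ATP in 50 mM Tris acetate pH 7.5, 10 mM Mg acetate, 0.01% Tween-20, 0.05% BSA; 6-point qHTS titration about 60 µM downward; luminescence read.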
NPC1 prom act: activators of NPC1 promoter | Huh7 NPC1 promoter luciferase reporter, 24 h | Potency, µM (series often up to 9.22 µM), actives largely listed as activators | 320,000 compounds, 2.4% hits | AID 485313; also: nearly all actives have a fitted effect of over 60% in size
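Luciferase expression driven by the NPC1 promoter was measured in stably transfected Huh7 cells after a 24 h compound incubation, using a luciferase reagent and a luminescence read.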
SMN2 splice enh: enhancers of SMN2 splice variant expression; HEK293 SMN2-luciferase splicing reporter, luminescence, 30-36 h; Potency, µM (highest dose often 46.1 µM), actives largely listed as activators; 210,000 compounds, 2.8% hits; also: nearly all actives have a fitted effect of over 55% in size
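qHTS luciferase splicing reporter: luminescence rises when SMN2 exon 7 is included in transfected HEK293 cells. Compound exposure lasted 30-36 h at 37C, with 4.5 mM final sodium butyrate as control, followed by a ONE-Glo read.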
A number is an active result; i = inactive; ? = inconclusive; nt = not tested or not shown; [ ] = dose if it differs, or a comment. This is a sample that favours compounds with a hit; in the whole collection about 7.5% have one here. Calls follow the shape of the dose curve; as a rule, active = well fitted curve in the direction sought with a large enough effect; inconclusive = small, poorly fitted or top-dose-only effect, or another doubt; inactive = no such curve, though single readings can be large; an effect the other way counts as inactive or inconclusive.

SMILES	KinaseGlo FLuc	ELG1 genotox	Rab9 promoter act	FLuc modulator	NPC1 prom act	SMN2 splice enh
O=C(NCCc1ccccc1)C(=O)NC1CCCCC1	i	i	3.2µM	i[2.3 µM]	3.5µM	i
Cc1cc(C(=O)N/N=C/c2c(C)[nH]n(-c3ccccc3)c2=O)n[nH]1	nt	i	i	5.4µM	i	nt
Cc1cc2[nH]c(=O)c3ccccc3n2n1	i	i	i	i	i	i
O=C(Nc1nnc(-c2ccc3c(c2)OCCO3)o1)C1CCCCC1	i	?	2.51µM	?	3.55µM	?
O=S1(=O)N=C(Nc2nncs2)c2ccccc21	i	i	i	19µM	i	i
Cc1cc2cc(CN(CCN(C)C)C(=S)NCc3ccco3)c(=O)[nH]c2cc1C	i	i	i	i	i	i
CC(=O)Nc1cc2nn(-c3ccccc3)nc2cc1Cl	i	1.3µM	0.5µM	1.5µM	0.56µM	11µM
O=C(Nc1ccc(N2CCOCC2)cc1N1CCOCC1)c1ccc(F)cc1	nt	i	nt	nt	nt	nt
COc1cccc(C2=NC(C)(C)NC(c3ccccc3O)C2)c1 (stereo not drawn)	i	i	i	8.49µM	i	i
Cc1ccccc1CC(=O)Nc1ccc2c(C)cc(=O)oc2c1	nt	i	i	i	i	nt
Cc1cc(=O)[nH]c(S/C=C/c2ccccc2)n1	?	21µM	?	5.4µM	3.5µM	11µM
O=C(NCCc1ccc(Cl)cc1)c1ccc2c(c1)OCCO2	nt	2.3µM	0.32µM	1.2µM	0.4µM	nt
Cc1cccc2nc(-c3cccc(NC(=O)c4ccc(Cl)cc4)c3)cn12	i	i	i	6µM	i	i
COC(=O)c1ccc(-c2noc(CN(Cc3ccncc3)CC3CCCO3)n2)cc1 (stereo not drawn)	i	i	i	i	i	nt
O=C(CC1CCCC1)Nc1ccc(Br)cc1	nt	?	?	17µM	?	nt
CC(C)Cc1csc(NC(=O)c2ccccc2Cl)c1C(=O)O	i	i	i	?	i	i
COC(=O)c1cc(-c2ccccc2)nc2nc(SC)[nH]c(=O)c12	nt	i	i	?	i	nt
CCOC(=O)C(=CNc1ccc(C)cc1C)C(=O)OCC	i	i	i	15.1µM	i	i
COc1ccc(CCNC(=O)c2cc(-c3ccc(C)c(C)c3O)n[nH]2)cc1OC	i	i	i	?	i	i
CNC(=O)c1cc2cc(OC)ccc2oc1=O	i	i	i	i	i	i
CCCOC(=O)c1ccc(NC(=O)c2ccccc2[N+](=O)[O-])cc1	i	i	?	?	i	nt
CCN(CC)c1ccc(/C=N/NC(=O)OC)c(O)c1	i	i	i	10.7µM	i	i
Cc1ccc(-c2cnn(-c3cccc(C(F)(F)F)c3)c2N)cc1	i	?	4µM	7.6µM	?	i
CS(=O)(=O)c1ccccc1-c1nc(-c2cccc(Cl)c2)no1	i	i	?	?	i	i
Cc1cc(C(=O)CSc2nnc(-c3cccnc3)n2-c2ccccc2)c(C)n1CC1CCCO1 (stereo not drawn)	i	i	?	19µM	i	i
SMILES	KinaseGlo FLuc	ELG1 genotox	Rab9 promoter act	FLuc modulator	NPC1 prom act	SMN2 splice enh
O=C(O)c1ccc2nc(-c3cc4cc(F)ccc4oc3=O)[nH]c2c1	nt	nt	nt	5.4µM	nt	nt
CCC(C)OC(=O)c1[nH]c2c(c1C)C(=O)CC(c1ccc(N(C)C)cc1)C2 (stereo not drawn)	i	?	3.2µM	11µM	?	i
CCOC(=O)CSc1nc2ccc(NC(=O)c3ccc(C)cc3)cc2s1	nt	nt	nt	5.4µM	nt	nt
O=C(N/N=C/c1ccccc1Br)c1ccc(CSc2cccc3cccnc23)cc1	i	i	i	i	i	i
CC(NC(=O)c1nn(C)c2c1CSc1ccccc1-2)c1ccccc1 (stereo not drawn)	nt	nt	nt	i	nt	nt
CC(C)(C)N(Cc1ccccc1)C(=O)c1ccc2c(c1)OCCO2	i	i	i	i	i	i
N/C(=N\OC(=O)c1ccc2ccccc2c1)c1ccccn1	11µM	0.58µM	?	0.15µM	?	?
N/C(=N\c1nc2ccccc2o1)NC(=O)c1ccccc1	i	8.2µM	?	?	3.98µM	i
C=CCn1c(C)cc(C(=O)COc2ncnc3sccc23)c1C	i	2.59µM	0.794µM	2.39µM	0.891µM	5.62µM
COc1ccccc1N1CCN(c2ncnc3c2cnn3-c2ccc(C)cc2)CC1	nt	nt	nt	i	nt	nt
NS(=O)(=O)c1cc(C(=O)OCC(=O)c2ccc3c(c2)OCCO3)ccc1Cl	i	?	2.82µM	0.213µM	2.82µM	i
COc1ccc(NC(=O)/C=C/c2ccc(Br)o2)cn1	nt	i	i	?	i	nt
CC(C)C(=O)Nc1cccc(-c2cn3ccsc3n2)c1	i	?	i	15.1µM	i	i
COc1ccccc1S(=O)(=O)Nc1cccc(-c2nnc3n2CCCCC3)c1	i	i	i	i	i	i
CC(C)=CC(=O)Nc1ccc(OCc2ccccc2)cc1	?	?	?	13.5µM	?	i
O=C(O)c1c[nH]c2cc(OCc3ccccc3)ccc2c1=O	i[7.66 µM]	nt	nt	nt	nt	?
COc1ccc(/C(N)=N/OC(=O)C2CCCCC2)cc1OC	nt	i	?	?	?	nt
CC(C)c1ccc(/C=N/NC(=O)c2cccc(Cl)c2)cc1	i	20.6µM	2.82µM	2.69µM	2.82µM	15.8µM
Cc1ccsc1CN(C(=O)c1oc2cc(Br)ccc2c1C)C1CCS(=O)(=O)C1 (stereo not drawn)	nt	nt	nt	i	nt	i
O=c1cc[nH]c2c1ccc1cccnc12	nt	?	i	i	i	nt
CC(C)c1nnc(NC(=O)CSc2nnc(NC(=O)c3c(F)cccc3F)s2)s1	i	i	i	8.5µM	i	i
Cc1cc(-n2cnnn2)cc(C)c1S(=O)(=O)N(C)c1ccccc1	nt	i	i	i	i	nt
Cc1ccc(Nc2nc(-c3ccc(C)cc3)c(CC(=O)O)s2)cc1	i	i	i	?	i	i
Cc1[nH]c2ccccc2c1C(=O)/C=C/c1ccccc1	i	i	?	4.8µM	3.2µM	i
COc1ccc(Cn2c(CO)cnc2SCc2ccc(C)cc2)cc1	nt	nt	nt	16.9µM	nt	nt
SMILES	KinaseGlo FLuc	ELG1 genotox	Rab9 promoter act	FLuc modulator	NPC1 prom act	SMN2 splice enh
COc1cc2c(cc1OC)n(CC(=O)c1ccc(C)cc1C)c(=O)n1nc(CCn3nc(C)cc3C)nc21	nt	nt	nt	i	nt	nt
Cc1cc(NS(=O)(=O)c2ccc(NC(=O)/C=C/c3ccc(Br)cc3)cc2)no1	nt	i	i	19µM	i	nt
C=CCOc1c(Br)cc(/C=C2/NC(=S)N(C(C)=O)C2=O)cc1OC	i	i	i	1.51µM	i	i
COc1ccc(NC(=O)CC2C(=O)N(c3cccc(OC)c3)C(=O)N2CCc2cccs2)cc1 (stereo not drawn)	nt	nt	nt	i	nt	i
N#Cc1c(/N=C\c2ccc(O)c([N+](=O)[O-])c2)sc2c1CCCC2	i	i	?	?	i	nt
COC(=O)c1ccc(OC)c(CN2CCCN(Cc3ccc(C)cc3)S2(=O)=O)c1	nt	nt	nt	i	nt	nt
CC(C)c1ccc(C2=CC(c3ccc(C(C)C)cc3)n3nnnc3N2)cc1 (stereo not drawn)	nt	nt	nt	2.7µM	nt	nt
